High-throughput results deposited in PubChem by National Center for Advancing Translational Sciences (NCATS).
Only some compounds are listed: those with a hit (about 2.2% of all), similar ones and a draw of the others.
TDP-43 yeast inh: TDP-43 toxicity inhibition in yeast; TDP-43 expressing yeast growth rescue, BacTiter-Glo, 24 h; Potency, µM (doses to about 46.1 µM), without a hit: at the highest dose growth rescue (activation), most hits filed as activators; hit rate 1.8% among 410,000; AID 652104; further: % of control where 0% means no effect; nearly all actives have a fitted effect of over 50% in size
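Readout is BacTiter-Glo luminescence of cell growth, so inhibitors register as activators. TDP-43-expressing yeast at OD600=0.02 in galactose medium, after raffinose pregrowth to mid-log, were incubated with compound for 24 hr at 30 deg C.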
aSyn yeast inh: alpha-synuclein toxicity inhibition in yeast | Yeast expressing alpha-synuclein, growth rescue, BacTiter-Glo, 24 h | Potency, µM (titrated, usually from 46.1 µM), for inactives: at the highest dose growth rescue (activation), hits mostly activators | hit rate 0.14% among 370,000; further: % of control where 0% means no effect; nearly all actives have a fitted effect of over 65% in size
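Galactose-induced alpha-syn yeast (OD600=0.02, raffinose-pregrown) + pinned cpd, 24 hr, 30 deg C; growth by BacTiter-Glo luminescence. Growth restoration scores as activation.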
Mito fusion act: blocks mitochondrial division or promotes mitochondrial fusion; Potency, µM (doses to about 46.1 µM), inactives show at the highest dose growth rescue (activation), actives largely listed as activators; hit rate 0.23% among 320,000; S. cerevisiae fusion-defective mutant growth rescue, CellTiterGlo 48 h; further: % of control where 0% means no effect; nearly all actives have a fitted effect of over 45% in size
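Growth-rescue viability read-out: after 48 h at the non-permissive 37C in glycerol/ethanol YPEG, yeast mitochondrial fusion mutants are measured by CellTiterGlo luminescence; compounds (23 nl pinned per well) restoring growth score as division inhibitors or fusion activators.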
Abeta yeast res: compounds reversing amyloid beta toxicity in yeast; yeast expressing A-beta42, growth rescue, OD600, 48 h; response scale: 0% DMSO, 100% iron-clioquinol control; Potency, µM (series often up to 46.1 µM), actives largely listed as activators; hit rate 0.063% among 410,000; AID 1347071; further: nearly all actives have a fitted effect of over 55% in size
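Yeast A-beta toxicity model in growth medium with pinned compounds, 48 h at 30 C; growth read as absorbance at 600 nm. Normalized to FeCl3/clioquinol equimolar mix (positive) and DMSO (negative).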
FUS suppressor: rescues growth of FUS-expressing yeast | S. cerevisiae FUS-expressing, growth rescue, OD600, 24 h | Potency, µM (highest dose often 76.6 µM), actives largely listed as activators | hit rate 0.24% among 390,000 | AID 1347120;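 further: plate controls were DMSO vehicle for no effect and reference control for full effect; nearly all actives have a fitted effect of over 55% in size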
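S. cerevisiae expressing FUS from galactose induction served as the toxicity model. Growth after 24hr at 30C, read as absorbance at 600 nm, indicates suppression of toxicity; compounds dosed at several concentrations.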
The depositor's hits bear a star; i = inactive; ? = inconclusive; . = not tested or not shown. The call rests on the fitted dose curve; in most records, active means well fitted curve in the direction sought with a large enough effect; inconclusive means small, poorly fitted or top-dose-only effect, or another doubt; inactive means no such curve, though single readings can be large; an effect the other way counts as inactive or inconclusive. Potency means the concentration at half of the fitted maximal effect.

SMILES	TDP-43 yeast inh	aSyn yeast inh	Mito fusion act	Abeta yeast res	FUS suppressor
CCCc1cc(-c2n[nH]c(=S)n2CC)cs1	35µM*	-9%	0%	i	i
Cc1cccc2c(/C=C/c3ccc(N(C)C)cc3)ccnc12	.	-3%	.	.	.
CC(C)N(C(=O)[C@H]1CC(CC(=O)NCc2ccco2)C(=O)N2CCc3c([nH]c4ccccc34)[C@]12C)C(C)C (stereo partly specified)	25%	8%	.	i	i
Cn1c(=O)c(S(=O)(=O)C(C)(C)C)c(O)c2ccccc21	2.8µM*	16%	2%	i	.
COc1ccc(N2CCN(C(=O)c3nc(-c4ccc(Cl)cc4)n4c3CCCCC4)CC2)cc1	17%	.	.	i	i
O=C(CSc1nccn1-c1cccc(Cl)c1)Nc1ccc2c(c1)OCO2	18µM*	.	.	i	i
COc1ccc(-c2csc(C(O)c3ccc(F)cc3)n2)cc1 (stereo unspecified)	22µM*	?	.	i	i
O=[N+]([O-])c1ccc(Oc2ccc(F)cc2)c2ccncc12	?	9%	6%	i	i
O=C(c1cc(=O)c2ccccc2o1)N1CCN(c2ccccc2F)CC1	14µM*	6%	0%	i	i
c1ccc(CNc2ncnc3sc4c(c23)CCCC4)nc1	13µM*	2%	6%	i	i
Cc1cc(-c2ccc(C)c(S(=O)(=O)N(C)c3ccc(C)c(C)c3)c2)on1	4%	.	.	i	i
CC1(Cc2cccc(C#N)c2)C(=O)Nc2c(Cl)cccc21 (stereo unspecified)	?	18µM*	.	i	i
O=C(Nc1ccc(F)cc1)c1ccc2ncsc2c1	25µM*	-20%	-47%	i	i
O=C(c1ccccc1)n1ccn(-c2ccccc2)c1=S	11µM*	-1%	18%	i	i
COc1cc(/C=N/NC(=O)C23CC4CC(CC(C4)C2)C3)cc(Br)c1O	2%	-1%	3%	i	i
CCOC(=O)c1cnc2ccc(OCC)cc2c1NCc1ccccc1	8%	1%	-5%	i	.
c1ccc(-c2onc3cc4c(cc23)OCCO4)cc1	35µM*	-1%	1%	i	i
OC[C@@H]1CC[C@@H](Cc2ccc(-c3ccccc3)cc2)O1	11µM*	18µM*	.	i	i
O=c1c2sc(-c3ccccc3)cc2nc2n1CCC2	13µM*	?	22%	i	i
Cc1nc2scc(C)n2c(=O)c1S(=O)(=O)N1CCN(c2ccccc2)CC1	-21%	-46%	2%	i	i
COc1ccc(C)cc1NC(=O)CCS(=O)(=O)c1cc2c3c(c1)CCN3C(=O)CC2	9%	.	.	i	i
Cc1cccc(Nc2ncnc3c2cnn3Cc2ccccc2)c1	16µM*	1%	4%	i	i
O=C(CSc1nnc(-c2cc3ccccc3cc2O)n1Cc1ccco1)N1CCc2ccccc2C1	-20%	9%	?	i	16µM*
Oc1ccc(Br)cc1-c1cc(-c2ccccc2)n[nH]1	25%	0%	16%	?	i
NNC(=O)c1cc2ccccc2[nH]1	.	-15%	-5%	i	i
Cc1ccc2occ(-c3cc(-c4ccc(F)cc4)nc4c3COc3ccc(F)cc3-4)c(=O)c2c1	13%	.	.	i	i
CCOc1ccccc1CNC(=O)c1cn(-c2ccc(OC)cc2)c(=O)c2ccccc12	0%	.	.	i	i
O=C(Cn1c(=O)oc2cc(S(=O)(=O)NC3CCCC3)ccc21)Nc1ccc(F)c(F)c1	20%	.	.	i	i
Cc1ccc2nc(N/N=C\c3ccc([N+](=O)[O-])o3)nc(-c3ccccc3)c2c1	-3%	16%	0%	i	i
CCOc1ccc(CC(=O)NCCc2sc(-c3cccc(F)c3)nc2C)cc1	?	.	.	i	i
